Data taken from PubChem BioAssay (EPA / NIEHS).
Several values for one entry are separate records, joined by “and”; a condition that tells them apart may be missing. Equal entries are not always repeated. The source holds several records for some structures; these can differ, active in one and inactive in another. Activity calls are given as the source filed them. The calls were made as follows: active = hit-call score of the fitted dose curve at least 0.9, where 1 is the maximum; inactive = score below 0.9.

How the values were obtained:
[1] = ATG_PBREM_CIS: Attagene CIS-FACTORIAL HepG2 Assay for human Phenobarbital-responsive Enhancer Module (PBREM) (AID 2282955); conditions: HepG2 PBREM cis-reporter, Attagene multiplexed transcription; actives raise or lower the signal
Summary of the method: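 Reporter mRNA read by RT-PCR, 6-FAM primer extension, HpaI digestion and capillary electrophoresis. Transfected HepG2 cells, 24 h compound exposure. Gain or loss of signal fitted bidirectionally relative to DMSO baseline.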

[2] = target: Paired box protein Pax-6 (Homo sapiens) (UniProt P26367); assay: ATG_Pax6_CIS: Attagene CIS-FACTORIAL HepG2 Assay for human Paired Box 6 (PAX6) (AID 2282956); conditions: HepG2 CIS-FACTORIAL PAX6 reporter transcription, RNA readout; actives raise or lower the signal
Sequence of Paired box protein Pax-6 (Homo sapiens) (P26367 whole entry, looked up): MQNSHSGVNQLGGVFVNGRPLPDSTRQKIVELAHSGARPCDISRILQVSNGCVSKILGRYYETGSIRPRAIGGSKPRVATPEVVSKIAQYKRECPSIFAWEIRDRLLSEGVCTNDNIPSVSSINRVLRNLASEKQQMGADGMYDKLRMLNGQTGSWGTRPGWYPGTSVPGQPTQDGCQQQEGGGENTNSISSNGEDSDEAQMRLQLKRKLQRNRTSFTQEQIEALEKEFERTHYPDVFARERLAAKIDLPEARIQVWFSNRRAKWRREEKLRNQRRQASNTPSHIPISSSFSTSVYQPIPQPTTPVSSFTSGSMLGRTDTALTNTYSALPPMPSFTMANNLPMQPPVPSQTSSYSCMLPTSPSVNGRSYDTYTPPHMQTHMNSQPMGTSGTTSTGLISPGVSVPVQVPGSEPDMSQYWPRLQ
Summary of the method: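 HepG2 cells transiently transfected with cis-promoter-driven multiplexed reporter units sensing endogenous transcription factor activity; 24 h chemical exposure. Reporter mRNA quantified by RT-PCR, 6-FAM labelling, HpaI digestion and capillary electrophoresis; bidirectional fit versus DMSO baseline.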

[3] = ATG_PXRE_CIS: Attagene CIS-FACTORIAL HepG2 Assay for human Pregnane X Receptor Element (PXRE) (AID 2282957); conditions: HepG2 Attagene CIS-FACTORIAL PXRE reporter, mRNA; actives raise or lower the signal
Summary of the method: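 Multiplexed cis-reporter assay in transiently transfected human HepG2 cells; 24 h chemical exposure. Reporter transcripts quantified by RT-PCR with fluorescent labeling and capillary electrophoresis.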

[4] = ATG_Sox_CIS: Attagene CIS-FACTORIAL HepG2 Assay for human SRY-box transcription factor (SOX) (AID 2282960); conditions: HepG2 Attagene cis-factorial SOX reporter, mRNA; actives raise or lower the signal
Summary of the method: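 Read-out: fluorescent RT-PCR products of SOX1-linked reporter transcripts resolved by capillary electrophoresis, fitted bidirectionally against DMSO. Transiently transfected HepG2 cells, 24 h after chemical exposure, endogenous transcription factor activity.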

[5] = target: Transcription factor Sp1 (Homo sapiens) (UniProt P08047); assay: ATG_Sp1_CIS: Attagene CIS-FACTORIAL HepG2 Assay for human Specificity Protein 1 (Sp1) (AID 2282961); conditions: HepG2 Sp1 cis-reporter transcription, actives raise or lower the signal
Sequence of Transcription factor Sp1 (Homo sapiens) (P08047 whole entry, looked up): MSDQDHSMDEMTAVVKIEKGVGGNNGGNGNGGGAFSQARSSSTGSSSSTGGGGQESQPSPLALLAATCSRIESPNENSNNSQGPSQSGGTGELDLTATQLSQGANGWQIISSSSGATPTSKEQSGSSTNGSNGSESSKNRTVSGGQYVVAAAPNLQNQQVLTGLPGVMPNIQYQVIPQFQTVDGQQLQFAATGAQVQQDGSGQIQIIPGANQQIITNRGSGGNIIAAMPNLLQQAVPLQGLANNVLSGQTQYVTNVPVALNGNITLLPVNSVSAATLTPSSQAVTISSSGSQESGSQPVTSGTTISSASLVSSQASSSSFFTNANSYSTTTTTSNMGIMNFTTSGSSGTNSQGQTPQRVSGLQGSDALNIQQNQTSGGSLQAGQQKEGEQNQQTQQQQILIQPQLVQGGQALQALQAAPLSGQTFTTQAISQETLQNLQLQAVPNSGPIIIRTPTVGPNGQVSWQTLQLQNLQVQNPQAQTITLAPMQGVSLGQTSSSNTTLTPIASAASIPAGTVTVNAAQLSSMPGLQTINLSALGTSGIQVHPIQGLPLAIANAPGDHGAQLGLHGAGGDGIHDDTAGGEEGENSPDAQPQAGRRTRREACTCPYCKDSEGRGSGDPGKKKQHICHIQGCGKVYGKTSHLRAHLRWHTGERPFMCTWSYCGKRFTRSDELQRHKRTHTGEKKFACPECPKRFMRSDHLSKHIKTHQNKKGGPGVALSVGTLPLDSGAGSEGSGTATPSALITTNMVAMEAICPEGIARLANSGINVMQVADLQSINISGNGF
Summary of the method: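 Read-out: fluorescence of 6-FAM-labeled, HpaI-digested RT-PCR products separated by capillary electrophoresis. HepG2 cells carried transfected cis-element reporter units and were exposed to chemicals for 24 h; gain or loss of signal fitted relative to DMSO.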

[6] = target: Signal transducer and activator of transcription 3 (Homo sapiens) (UniProt P40763); assay: ATG_STAT3_CIS: Attagene CIS-FACTORIAL HepG2 Assay for human Signal Transducer and Activator of Transcription 3 (STAT3) (AID 2282963); conditions: HepG2, Attagene cis-factorial STAT3 reporter transcription; actives raise or lower the signal
Sequence of Signal transducer and activator of transcription 3 (Homo sapiens) (P40763 whole entry, looked up): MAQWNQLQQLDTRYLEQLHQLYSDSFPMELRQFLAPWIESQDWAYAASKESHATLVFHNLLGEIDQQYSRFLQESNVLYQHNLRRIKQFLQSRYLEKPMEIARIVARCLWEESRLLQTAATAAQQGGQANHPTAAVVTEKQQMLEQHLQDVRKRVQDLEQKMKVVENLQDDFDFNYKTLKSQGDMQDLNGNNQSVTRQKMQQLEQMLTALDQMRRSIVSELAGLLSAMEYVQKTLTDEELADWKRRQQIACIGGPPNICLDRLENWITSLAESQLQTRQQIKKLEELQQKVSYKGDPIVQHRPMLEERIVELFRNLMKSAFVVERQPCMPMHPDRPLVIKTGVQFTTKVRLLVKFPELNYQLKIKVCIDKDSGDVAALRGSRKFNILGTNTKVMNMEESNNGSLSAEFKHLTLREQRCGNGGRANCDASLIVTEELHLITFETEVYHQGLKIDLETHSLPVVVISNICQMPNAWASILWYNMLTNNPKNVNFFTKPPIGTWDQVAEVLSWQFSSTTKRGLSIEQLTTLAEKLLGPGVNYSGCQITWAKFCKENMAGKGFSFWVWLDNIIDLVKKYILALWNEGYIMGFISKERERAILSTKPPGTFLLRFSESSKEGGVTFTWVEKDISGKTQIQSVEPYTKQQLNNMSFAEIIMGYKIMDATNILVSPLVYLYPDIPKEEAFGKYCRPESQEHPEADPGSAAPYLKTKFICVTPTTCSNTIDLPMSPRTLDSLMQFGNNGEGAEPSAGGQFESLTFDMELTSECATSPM
Summary of the method: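 Endogenous STAT3-responsive cis-element activity was read in transiently transfected HepG2 cells after 24 h treatment. Reporter transcripts were quantified via RT-PCR and capillary electrophoresis, with DMSO as negative control and bidirectional curve fitting.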

[7] = ATG_TA_CIS: Attagene CIS-FACTORIAL HepG2 Assay for human TA Basal Promoter (AID 2282964); conditions: HepG2 Attagene CIS-factorial TA basal promoter reporter; actives raise or lower the signal
Summary of the method: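 Fluorescence from labelled RT-PCR reporter fragments, separated by capillary electrophoresis, gives the signal. Cells: HepG2 transiently carrying multiple reporter units, 24 h chemical dosing. Gain or loss relative to DMSO.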

[8] = ATG_RORE_CIS: Attagene CIS-FACTORIAL HepG2 Assay for human RAR-related Orphan Receptor Element (RORE) (AID 2282959); conditions: HepG2 Attagene cis-factorial RORE reporter, mRNA; actives raise or lower the signal
Summary of the method: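 Readout: fluorescent reporter mRNA by RT-PCR plus capillary electrophoresis, 24 h after dosing transfected HepG2 cells. Endogenous transcription factor activity on a cis promoter element is measured. Gain or loss of signal fitted against DMSO.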

[9] = ATG_SREBP_CIS: Attagene CIS-FACTORIAL HepG2 Assay for human Sterol Regulatory Element Binding (SREBP) (AID 2282962); conditions: HepG2 Attagene cis-factorial SREBP reporter, mRNA; actives raise or lower the signal
Summary of the method: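 HepG2 cells transiently transfected with multiplexed cis-promoter reporter units sensing endogenous transcription factors; reporter mRNA measured 24 h after dosing by RT-PCR, 6-FAM labeling, HpaI digestion and capillary electrophoresis. Bidirectional fit versus DMSO.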

SMILES: Oc1ccccc1-c1ccccc1
- outcome [1]: inactive
- AC50 [2]: 57.7 µM (active)
- outcome [2]: inactive
- AC50 [3]: 13.5 µM (active) and 3.11 µM (active)
- AC50 [4]: 46 µM (active)
- outcome [4]: inactive
- AC50 [5]: 50 µM (active)
- outcome [5]: inactive
- outcome [6]: inactive
- outcome [7]: inactive

SMILES: CC(C)Oc1cc(-n2nc(C(C)(C)C)oc2=O)c(Cl)cc1Cl
- AC50 [1]: 0.427 µM (active)
- outcome [2]: inactive
- outcome [8]: inactive
- outcome [4]: inactive
- outcome [5]: inactive
- outcome [9]: inactive
- outcome [6]: inactive
- outcome [7]: inactive

SMILES: C=CCC1=C(C)[C@@H](OC(=O)[C@@H]2[C@@H](C=C(C)C)C2(C)C)CC1=O
- AC50 [1]: 5.59 µM (active)
- outcome [2]: inactive
- AC50 [3]: 965 nM (active)
- outcome [8]: inactive
- outcome [4]: inactive
- outcome [9]: inactive
- outcome [6]: inactive

SMILES: CCNc1nc(Cl)nc(NC(C)C)n1
- outcome [2]: inactive
- AC50 [3]: 27.4 µM (active) [middle of 4 runs]
- outcome [8]: inactive
- outcome [4]: inactive
- outcome [6]: inactive
- outcome [7]: inactive

SMILES: COP(N)(=O)SC (configuration not stated)
- outcome [1]: inactive
- outcome [2]: inactive
- outcome [8]: inactive
- outcome [4]: inactive
- outcome [6]: inactive

SMILES: CCOC(=O)C(Cl)Cc1cc(-n2nc(C)n(C(F)F)c2=O)c(F)cc1Cl (configuration not stated)
- outcome [1]: inactive
- outcome [2]: inactive
- outcome [8]: inactive
- outcome [4]: inactive
- outcome [5]: inactive
- outcome [6]: inactive

SMILES: N#CC(CCc1ccc(Cl)cc1)(Cn1cncn1)c1ccccc1 (configuration not stated)
- outcome [1]: inactive
- outcome [2]: inactive
- outcome [8]: inactive
- outcome [4]: inactive
- outcome [6]: inactive
- AC50 [7]: 16.9 µM (active)

SMILES: CN(C)C(=S)SSC(=S)N(C)C
- outcome [1]: inactive
- outcome [2]: inactive
- outcome [8]: inactive
- outcome [4]: inactive
- outcome [6]: inactive

SMILES: C#CCOS(=O)OC1CCCCC1Oc1ccc(C(C)(C)C)cc1 (configuration not stated)
- AC50 [1]: 1.39 µM (active)
- outcome [2]: inactive
- AC50 [8]: 2.4 µM (active)
- AC50 [4]: 4.22 µM (active)
- outcome [6]: inactive
- outcome [7]: inactive

SMILES: CCOc1cc(Oc2ccc(C(F)(F)F)cc2Cl)ccc1[N+](=O)[O-]
- outcome [1]: inactive
- outcome [2]: inactive
- AC50 [8]: 29.8 µM (active)
- outcome [4]: inactive
- outcome [9]: inactive
- outcome [6]: inactive

SMILES: Cc1ccc(-c2c(Cl)nc(C#N)n2S(=O)(=O)N(C)C)cc1
- AC50 [1]: 11.9 µM (active)
- outcome [2]: inactive
- AC50 [8]: 16.3 µM (active)
- outcome [4]: inactive
- AC50 [5]: 11.9 µM (active)
- outcome [6]: inactive

SMILES: CC1COC(Cn2cncn2)(c2ccc(Oc3ccc(Cl)cc3)cc2Cl)O1 (configuration not stated)
- outcome [2]: inactive
- outcome [4]: inactive
- AC50 [9]: 1.97 µM (active)
- outcome [6]: inactive
- outcome [7]: inactive

SMILES: CC(Oc1ccc(Cl)cc1Cl)C(=O)O (configuration not stated)
- outcome [2]: inactive
- outcome [8]: inactive
- outcome [4]: inactive
- outcome [9]: inactive
- outcome [6]: inactive
- outcome [7]: inactive

SMILES: O=C(Nc1ccccc1)Nc1ccnc(Cl)c1
- outcome [2]: inactive
- AC50 [8]: 67.2 µM (active)
- AC50 [4]: 11.9 µM (active)
- AC50 [5]: 24.9 µM (active)
- outcome [6]: inactive

SMILES: CCON=C(CC)C1=C(O)CC(c2c(C)cc(C)cc2C)CC1=O (configuration not stated)
- outcome [1]: inactive
- outcome [2]: inactive
- outcome [8]: inactive
- outcome [4]: inactive
- outcome [5]: inactive
- outcome [6]: inactive
- outcome [7]: inactive

SMILES: OC(c1ccc(Cl)cc1)(c1cncnc1)c1ccccc1Cl (configuration not stated)
- outcome [1]: inactive
- outcome [2]: inactive
- outcome [8]: inactive
- outcome [4]: inactive
- outcome [6]: inactive

SMILES: CC1=C(C(=O)Nc2ccccc2)SCCO1
- outcome [2]: inactive
- outcome [8]: inactive
- outcome [4]: inactive
- outcome [5]: inactive
- outcome [9]: inactive
- outcome [6]: inactive

SMILES: Cc1c(F)c(F)c(COC(=O)C2C(/C=C(\Cl)C(F)(F)F)C2(C)C)c(F)c1F (configuration not stated)
- outcome [2]: inactive
- AC50 [3]: 13800 nM (active)
- outcome [4]: inactive
- outcome [6]: inactive
- outcome [7]: inactive

SMILES: COC(=O)c1ccccc1C(=O)OC
- outcome [1]: inactive
- outcome [2]: inactive
- outcome [8]: inactive
- outcome [4]: inactive
- outcome [6]: inactive

SMILES: CNC(=O)ON=CC(C)(C)SC
- outcome [1]: inactive
- outcome [2]: inactive
- outcome [8]: inactive
- outcome [4]: inactive
- outcome [6]: inactive
- outcome [7]: inactive

SMILES: C=CC1(C)OC(=O)N(c2cc(Cl)cc(Cl)c2)C1=O (configuration not stated)
- outcome [2]: inactive
- outcome [8]: inactive
- outcome [4]: inactive
- outcome [9]: inactive
- outcome [6]: inactive

SMILES: CCc1nn(C)c(C(=O)NCc2ccc(C(C)(C)C)cc2)c1Cl
- AC50 [1]: 1.39 µM (active)
- outcome [2]: inactive
- outcome [8]: inactive
- outcome [4]: inactive
- outcome [6]: inactive

SMILES: COP(=S)(OC)Oc1nc(Cl)c(Cl)cc1Cl
- outcome [1]: inactive
- outcome [2]: inactive
- outcome [8]: inactive
- outcome [4]: inactive
- outcome [6]: inactive

SMILES: O=C(O)COc1nc(Cl)c(Cl)cc1Cl
- outcome [1]: inactive
- outcome [2]: inactive
- outcome [8]: inactive
- outcome [4]: inactive
- outcome [5]: inactive
- outcome [6]: inactive

SMILES: CNC(=S)S
- outcome [1]: inactive
- outcome [2]: inactive
- outcome [4]: inactive
- outcome [6]: inactive
- outcome [7]: inactive

SMILES: CO/C=C(/C(=O)OC)c1ccccc1Oc1cc(Oc2ccccc2C#N)ncn1
- outcome [1]: inactive
- outcome [2]: inactive
- outcome [8]: inactive
- outcome [4]: inactive
- outcome [6]: inactive
- outcome [7]: inactive

SMILES: Cc1cc(Cl)ccc1OCC(=O)O
- outcome [1]: inactive
- outcome [2]: inactive
- outcome [8]: inactive
- outcome [4]: inactive
- outcome [6]: inactive

SMILES: CC(C)(C)c1ccc(CSc2cnn(C(C)(C)C)c(=O)c2Cl)cc1
- AC50 [1]: 0.527 µM (active)
- outcome [2]: inactive
- AC50 [8]: 1.88 µM (active)
- outcome [4]: inactive
- outcome [9]: inactive
- outcome [6]: inactive

SMILES: COc1ccc(C(c2ccc(OC)cc2)C(Cl)(Cl)Cl)cc1
- outcome [1]: inactive
- outcome [2]: inactive
- outcome [8]: inactive
- outcome [4]: inactive
- outcome [9]: inactive
- outcome [6]: inactive
- outcome [7]: inactive

SMILES: O=C(O)c1nc(Cl)ccc1Cl
- outcome [2]: inactive
- outcome [3]: inactive
- outcome [8]: inactive
- outcome [4]: inactive
- outcome [6]: inactive
- outcome [7]: inactive
